Experimental data published in PubChem BioAssay (EPA / NIEHS).
Results filed as inconclusive are left out. Activity calls are given as the source filed them. Rule for the calls, unless noted: active = hit-call score of the fitted dose curve at least 0.9, where 1 is the maximum; inactive = score below 0.9.

How the values were obtained:
[1] = ATG_PBREM_CIS: Attagene CIS-FACTORIAL HepG2 Assay for human Phenobarbital-responsive Enhancer Module (PBREM) (AID 2282955); details: HepG2 PBREM cis-reporter, Attagene multiplexed transcription; actives raise or lower the signal
In short: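 HepG2, transient MRTU transfection, 24 h dosing; RNA → oligo(dT) RT → PCR → 6-FAM extension → HpaI → CE. Bidirectional fit vs DMSO.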

[2] = target: Paired box protein Pax-6 (Homo sapiens) (UniProt P26367); assay: ATG_Pax6_CIS: Attagene CIS-FACTORIAL HepG2 Assay for human Paired Box 6 (PAX6) (AID 2282956); details: HepG2 CIS-FACTORIAL PAX6 reporter transcription, RNA readout; actives raise or lower the signal
Paired box protein Pax-6 (Homo sapiens), sequence (P26367 whole entry, looked up): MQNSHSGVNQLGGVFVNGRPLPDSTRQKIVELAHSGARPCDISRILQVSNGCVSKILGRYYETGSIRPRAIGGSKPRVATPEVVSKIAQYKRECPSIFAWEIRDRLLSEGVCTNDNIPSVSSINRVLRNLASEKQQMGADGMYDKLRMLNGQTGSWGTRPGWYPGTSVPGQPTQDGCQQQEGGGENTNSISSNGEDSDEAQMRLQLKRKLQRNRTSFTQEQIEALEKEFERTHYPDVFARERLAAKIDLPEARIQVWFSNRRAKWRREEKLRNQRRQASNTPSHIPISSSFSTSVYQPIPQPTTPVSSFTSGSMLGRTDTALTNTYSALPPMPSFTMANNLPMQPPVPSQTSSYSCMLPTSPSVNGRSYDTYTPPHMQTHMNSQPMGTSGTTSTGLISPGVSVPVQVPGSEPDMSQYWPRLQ
In short: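 Read-out is reporter transcript level, measured by RT-PCR with fluorescent primer extension and capillary electrophoresis after 24 h dosing of transfected HepG2 cells. Activity in either direction fitted relative to DMSO control.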

[3] = ATG_PXRE_CIS: Attagene CIS-FACTORIAL HepG2 Assay for human Pregnane X Receptor Element (PXRE) (AID 2282957); details: HepG2 Attagene CIS-FACTORIAL PXRE reporter, mRNA; actives raise or lower the signal
In short: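 Bidirectional activity, baselined to DMSO, derived from reporter mRNA fluorescence (RT-PCR plus capillary electrophoresis) in HepG2 cells bearing cis-promoter reporter units, 24 h exposure.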

[4] = ATG_PPRE_CIS: Attagene CIS-FACTORIAL HepG2 Assay for human Peroxisome Proliferator-activated Response Element (PPRE) (AID 2282958); details: HepG2 PPRE cis-element reporter, Attagene transcription factor profiling; actives raise or lower the signal
In short: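 Transcript-level reporter induction in transfected HepG2 cells after 24 h chemical exposure, quantified by fluorescence from RT-PCR products separated by capillary electrophoresis.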

[5] = ATG_RORE_CIS: Attagene CIS-FACTORIAL HepG2 Assay for human RAR-related Orphan Receptor Element (RORE) (AID 2282959); details: HepG2 Attagene cis-factorial RORE reporter, mRNA; actives raise or lower the signal
In short: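 Multiplexed reporter assay measuring mRNA induction from a cis promoter element in transiently transfected HepG2 cells after 24 h treatment. Detection via RT-PCR and capillary electrophoresis fluorescence; DMSO serves as baseline.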

[6] = ATG_Sox_CIS: Attagene CIS-FACTORIAL HepG2 Assay for human SRY-box transcription factor (SOX) (AID 2282960); details: HepG2 Attagene cis-factorial SOX reporter, mRNA; actives raise or lower the signal
In short: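 Cells were transfected with reporter constructs under cis-regulatory promoters, then exposed to chemicals for 24 h. Reporter transcripts were quantified by fluorescence after RT-PCR and capillary electrophoresis; activity was fitted in both directions against DMSO.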

[7] = target: Transcription factor Sp1 (Homo sapiens) (UniProt P08047); assay: ATG_Sp1_CIS: Attagene CIS-FACTORIAL HepG2 Assay for human Specificity Protein 1 (Sp1) (AID 2282961); details: HepG2 Sp1 cis-reporter transcription, actives raise or lower the signal
Transcription factor Sp1 (Homo sapiens), sequence (P08047 whole entry, looked up): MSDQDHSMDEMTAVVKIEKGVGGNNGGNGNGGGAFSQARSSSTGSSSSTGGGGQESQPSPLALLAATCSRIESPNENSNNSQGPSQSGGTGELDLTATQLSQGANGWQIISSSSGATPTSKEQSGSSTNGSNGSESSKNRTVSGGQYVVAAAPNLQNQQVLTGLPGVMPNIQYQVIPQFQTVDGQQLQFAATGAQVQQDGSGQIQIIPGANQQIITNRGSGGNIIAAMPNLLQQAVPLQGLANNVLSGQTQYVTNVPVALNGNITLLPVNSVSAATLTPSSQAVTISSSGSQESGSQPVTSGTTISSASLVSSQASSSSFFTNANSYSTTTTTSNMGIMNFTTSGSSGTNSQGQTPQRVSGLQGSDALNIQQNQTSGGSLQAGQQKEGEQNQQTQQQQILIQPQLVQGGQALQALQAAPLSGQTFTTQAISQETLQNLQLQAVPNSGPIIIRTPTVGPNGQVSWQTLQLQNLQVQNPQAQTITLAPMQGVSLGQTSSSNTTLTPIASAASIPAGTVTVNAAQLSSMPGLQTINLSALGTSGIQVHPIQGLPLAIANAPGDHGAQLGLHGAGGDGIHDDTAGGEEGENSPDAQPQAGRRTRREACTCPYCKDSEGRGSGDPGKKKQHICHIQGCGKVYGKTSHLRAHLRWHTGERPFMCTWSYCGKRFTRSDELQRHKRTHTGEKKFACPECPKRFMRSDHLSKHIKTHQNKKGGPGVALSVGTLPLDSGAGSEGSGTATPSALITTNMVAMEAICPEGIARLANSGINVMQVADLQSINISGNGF
In short: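 Measures mRNA induction of an Sp1-linked reporter in HepG2 cells 24 h post-dosing. Multiplexed reporters read by RT-PCR and capillary electrophoresis; DMSO serves as negative control and baseline.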

[8] = ATG_SREBP_CIS: Attagene CIS-FACTORIAL HepG2 Assay for human Sterol Regulatory Element Binding (SREBP) (AID 2282962); details: HepG2 Attagene cis-factorial SREBP reporter, mRNA; actives raise or lower the signal
In short: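 Endogenous SREBP activity read as cis-element-driven reporter transcript in transiently transfected HepG2, 24 h post-dosing; quantified via RT-PCR plus capillary electrophoresis of fluorescent fragments. Gain or loss of signal fitted relative to DMSO baseline.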

[9] = target: Signal transducer and activator of transcription 3 (Homo sapiens) (UniProt P40763); assay: ATG_STAT3_CIS: Attagene CIS-FACTORIAL HepG2 Assay for human Signal Transducer and Activator of Transcription 3 (STAT3) (AID 2282963); details: HepG2, Attagene cis-factorial STAT3 reporter transcription; actives raise or lower the signal
Signal transducer and activator of transcription 3 (Homo sapiens), sequence (P40763 whole entry, looked up, the tested form may be a part): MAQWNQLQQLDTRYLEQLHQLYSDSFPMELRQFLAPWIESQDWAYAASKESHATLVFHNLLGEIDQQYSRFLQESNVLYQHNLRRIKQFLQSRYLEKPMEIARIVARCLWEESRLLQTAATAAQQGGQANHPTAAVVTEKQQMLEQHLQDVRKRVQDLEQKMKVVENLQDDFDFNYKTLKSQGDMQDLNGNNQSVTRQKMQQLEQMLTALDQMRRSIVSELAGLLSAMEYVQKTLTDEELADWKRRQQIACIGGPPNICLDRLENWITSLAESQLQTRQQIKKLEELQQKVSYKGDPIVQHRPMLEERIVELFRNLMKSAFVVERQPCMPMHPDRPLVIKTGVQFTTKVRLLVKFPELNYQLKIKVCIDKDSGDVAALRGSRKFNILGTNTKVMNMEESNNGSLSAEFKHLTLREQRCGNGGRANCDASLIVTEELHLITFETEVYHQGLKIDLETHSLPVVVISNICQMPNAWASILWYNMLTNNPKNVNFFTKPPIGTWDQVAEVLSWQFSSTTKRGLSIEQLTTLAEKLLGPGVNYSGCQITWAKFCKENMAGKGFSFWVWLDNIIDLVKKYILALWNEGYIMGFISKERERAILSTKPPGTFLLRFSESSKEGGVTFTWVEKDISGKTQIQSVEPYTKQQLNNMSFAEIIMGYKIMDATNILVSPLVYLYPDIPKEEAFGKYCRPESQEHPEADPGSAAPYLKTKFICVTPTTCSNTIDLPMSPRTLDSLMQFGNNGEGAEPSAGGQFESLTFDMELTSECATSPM
In short: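 Readout: fluorescent reporter mRNA fragments resolved by capillary electrophoresis. Setup: HepG2 transfected with MRTUs reporting endogenous transcription-factor activity, dosed 24 h. Gain or loss of signal fitted bidirectionally against DMSO control.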

[10] = ATG_TA_CIS: Attagene CIS-FACTORIAL HepG2 Assay for human TA Basal Promoter (AID 2282964); details: HepG2 Attagene CIS-factorial TA basal promoter reporter; actives raise or lower the signal
In short: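 Multiplexed mRNA reporter assay, HepG2, 24 h. Reporter cDNA amplified, 6-FAM primer-extended, HpaI-cut, CE-sized; DMSO = negative control and baseline.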

[11] = ATG_TCF_b_cat_CIS: Attagene CIS-FACTORIAL HepG2 Assay for human T-Cell-Factor with beta-catenin (TCF/b-cat) (AID 2282965); details: HepG2 TCF/beta-catenin cis-reporter transcription, actives raise or lower the signal
In short: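 Cells of the HepG2 line carry transiently transfected reporter units whose promoters respond to endogenous factors. Twenty-four hours post-dosing, reporter mRNA induction is measured by fluorescent RT-PCR and capillary electrophoresis, with DMSO as baseline.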

[12] = ATG_TAL_CIS: Attagene CIS-FACTORIAL HepG2 Assay for human TAL Basal Promoter (AID 2282966); details: HepG2 Attagene cis-factorial TAL promoter reporter; actives raise or lower the signal;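 note: background control endpoint measuring basal TAL promoter reporter mRNA not a specific factor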
In short: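 Human hepatoma HepG2 cells, transfected with promoter-regulated reporter units, were treated 24 h. Reporter transcript levels, measured through RT-PCR and capillary electrophoresis, were fitted for gain or loss relative to DMSO.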

[13] = ATG_TGFb_CIS: Attagene CIS-FACTORIAL HepG2 Assay for human Transforming Growth Factor (TGF) (AID 2282967); details: HepG2 Attagene CIS TGFb reporter, mRNA transcription; actives raise or lower the signal
In short: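 Transcript-level reporter readout: HepG2 transfectants, 24 h exposure, RNA to cDNA, reporter-specific PCR, fluorescent primer extension, capillary sizing against ROX standards. Gain- or loss-of-signal relative to DMSO.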

[14] = ATG_VDRE_CIS: Attagene CIS-FACTORIAL HepG2 Assay for human Vitamin D Receptor Element (VDRE) (AID 2282968); details: HepG2 VDRE cis-reporter transcription, actives raise or lower the signal
In short: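 Transient MRTU transfection of HepG2, 24 h compound exposure. Readout: reporter transcripts via RT-PCR and capillary electrophoresis, fluorescence. Bidirectional fit vs DMSO.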

[15] = target: Nuclear receptor subfamily 1 group I member 3 (Homo sapiens) (UniProt Q14994); assay: ATG_CAR_TRANS: Attagene TRANS-FACTORIAL HepG2 Assay for human Constitutive Androstane Receptor (CAR) (AID 2282969; active = hit-call score of the fitted dose curve at least 0.9, where 1 is the maximum;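 note: activators raise reporter mRNA above DMSO so AC50 marks induction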); details: HepG2 Attagene TRANS-FACTORIAL CAR reporter
Nuclear receptor subfamily 1 group I member 3 (Homo sapiens), sequence (Q14994 whole entry, looked up, the tested form may be a part): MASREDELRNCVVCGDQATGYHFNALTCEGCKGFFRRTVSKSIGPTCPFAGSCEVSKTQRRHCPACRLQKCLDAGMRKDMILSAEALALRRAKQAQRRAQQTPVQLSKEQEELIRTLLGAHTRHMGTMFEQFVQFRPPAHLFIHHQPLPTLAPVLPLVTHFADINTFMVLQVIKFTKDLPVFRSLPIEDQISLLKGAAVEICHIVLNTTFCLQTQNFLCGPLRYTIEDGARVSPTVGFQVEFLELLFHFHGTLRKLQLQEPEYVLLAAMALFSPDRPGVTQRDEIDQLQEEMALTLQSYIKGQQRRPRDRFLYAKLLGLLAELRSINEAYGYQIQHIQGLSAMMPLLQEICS
In short: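 Transiently transfected HepG2, multiplex TRANS reporters (CAR-Gal4 chimera driving GAL4-UAS reporter). 24 h dosing. Readout: reporter transcript by RT-PCR + capillary electrophoresis, fluorescence intensity; positive direction vs DMSO.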

[16] = target: Estrogen receptor (Homo sapiens) (UniProt P03372); assay: ATG_ERa_TRANS: Attagene TRANS-FACTORIAL HepG2 Assay for human Estrogen Receptor alpha (ERa) (AID 2282970; active = hit-call score of the fitted dose curve at least 0.9, where 1 is the maximum); details: HepG2 Attagene TRANS ERa GAL4 reporter, mRNA
Estrogen receptor (Homo sapiens), sequence (P03372 whole entry, looked up, the tested form may be a part): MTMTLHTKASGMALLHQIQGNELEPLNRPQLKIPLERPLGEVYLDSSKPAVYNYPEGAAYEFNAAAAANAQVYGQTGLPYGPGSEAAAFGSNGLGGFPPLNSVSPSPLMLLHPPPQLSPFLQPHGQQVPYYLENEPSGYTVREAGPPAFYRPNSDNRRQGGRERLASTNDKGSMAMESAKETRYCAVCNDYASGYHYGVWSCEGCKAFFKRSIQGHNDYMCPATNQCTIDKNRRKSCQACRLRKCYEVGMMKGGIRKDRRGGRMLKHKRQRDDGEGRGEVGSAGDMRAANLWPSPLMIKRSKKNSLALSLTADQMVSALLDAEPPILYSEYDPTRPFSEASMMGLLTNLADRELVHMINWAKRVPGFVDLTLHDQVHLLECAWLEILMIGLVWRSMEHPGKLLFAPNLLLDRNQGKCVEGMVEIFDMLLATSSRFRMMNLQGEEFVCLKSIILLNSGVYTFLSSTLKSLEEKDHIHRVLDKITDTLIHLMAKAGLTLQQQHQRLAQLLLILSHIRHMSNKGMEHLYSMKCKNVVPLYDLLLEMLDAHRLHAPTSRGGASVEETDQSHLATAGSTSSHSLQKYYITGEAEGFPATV
In short: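 Signal derives from fluorescence of labelled reporter PCR fragments separated by capillary electrophoresis. HepG2 cells transiently carrying multiple GAL4-UAS reporter units were treated 24 hours, and induction above DMSO baseline was fitted as activity.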

[17] = target: X-box-binding protein 1 (Homo sapiens) (UniProt P17861); assay: ATG_Xbp1_CIS: Attagene CIS-FACTORIAL HepG2 Assay for human X-box Binding Protein 1 (XBP1) (AID 2282972); details: HepG2 XBP1 cis-element reporter, Attagene multiplex; actives raise or lower the signal
X-box-binding protein 1 (Homo sapiens), sequence (P17861 whole entry, looked up): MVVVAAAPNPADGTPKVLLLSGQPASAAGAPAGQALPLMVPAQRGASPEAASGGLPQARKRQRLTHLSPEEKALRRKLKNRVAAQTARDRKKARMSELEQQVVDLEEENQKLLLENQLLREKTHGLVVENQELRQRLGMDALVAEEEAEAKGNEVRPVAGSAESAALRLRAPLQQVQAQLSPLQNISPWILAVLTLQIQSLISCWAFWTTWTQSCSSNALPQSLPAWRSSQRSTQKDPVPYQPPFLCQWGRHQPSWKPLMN
In short: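 Reporter transcripts were quantified by RT-PCR with fluorescent primer extension and capillary electrophoresis after 24 h chemical exposure. Cells: transiently transfected HepG2 carrying cis-regulated reporter constructs; data fitted bidirectionally relative to DMSO.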

[18] = ATG_M_19_TRANS: Attagene TRANS-FACTORIAL HepG2 Assay for M19 Transcription Factor (Internal Marker) (AID 2282974; active = hit-call score of the fitted dose curve at least 0.9, where 1 is the maximum); details: HepG2 Attagene TRANS-FACTORIAL M19 internal marker reporter
In short: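 After transfection of HepG2 with GAL4-UAS-driven reporter constructs, cells are dosed for 24 h. Total RNA is reverse-transcribed, reporter sequences PCR-amplified and labelled, then HpaI-digested and sized by capillary electrophoresis.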

[19] = ATG_GAL4_TRANS: Attagene TRANS-FACTORIAL HepG2 Assay for GAL4 (Internal Marker) (AID 2282976; active = hit-call score of the fitted dose curve at least 0.9, where 1 is the maximum); details: HepG2 Attagene TRANS GAL4 internal marker reporter
In short: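 Liver HepG2 line bearing multiplexed GAL4-UAS reporter constructs; 24 h chemical treatment. Transcripts were quantified as fluorescent fragments on capillary electrophoresis after RT-PCR and HpaI cut, with activity fitted upward from DMSO.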

[20] = target: Steroid hormone receptor ERR1 (Homo sapiens) (UniProt P11474); assay: ATG_ERRa_TRANS: Attagene TRANS-FACTORIAL HepG2 Assay for human Estrogen-Related Receptor alpha (ERRa) (AID 2282971; active = hit-call score of the fitted dose curve at least 0.9, where 1 is the maximum); details: HepG2 Attagene TRANS reporter, ERRa transactivation
Steroid hormone receptor ERR1 (Homo sapiens), sequence (P11474 whole entry, looked up, the tested form may be a part): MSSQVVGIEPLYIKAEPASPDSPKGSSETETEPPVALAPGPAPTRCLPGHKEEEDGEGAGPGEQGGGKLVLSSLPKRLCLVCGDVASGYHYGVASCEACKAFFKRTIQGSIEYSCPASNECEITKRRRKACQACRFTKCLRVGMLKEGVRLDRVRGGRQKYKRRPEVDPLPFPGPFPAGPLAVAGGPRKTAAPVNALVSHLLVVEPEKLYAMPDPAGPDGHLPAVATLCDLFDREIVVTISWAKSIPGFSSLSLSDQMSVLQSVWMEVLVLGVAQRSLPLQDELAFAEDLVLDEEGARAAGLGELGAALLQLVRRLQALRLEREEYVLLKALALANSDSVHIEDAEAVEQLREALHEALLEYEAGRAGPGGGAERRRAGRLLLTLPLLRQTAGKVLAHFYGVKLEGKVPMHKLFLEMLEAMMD
In short: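 Signal gain relative to DMSO for an ERRa-Gal4 chimeric receptor, read as reporter mRNA by RT-PCR/capillary electrophoresis. Human HepG2 liver cells, transient multiplex reporter transfection, 24 h chemical exposure.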

Measured: AC50

C=Cc1cccc(C)c1
inactive: [1] | [2] | [4] | [5] | [6] | [7] | [8] | [9] | [10] | [11] | [12] | [13] | [14] | [15] | [16] | [17] | [18]
active: [3] 13.3 µM

c1ccc(Nc2cccc3ccccc23)cc1
inactive: [1] | [4] | [5] | [9] | [10] | [12] | [13] | [15]
active: [2] 33.4 µM | [3] 8.67 µM | [6] 48.1 µM | [7] 47.1 µM | [8] 60.4 µM | [11] 50.8 µM | [14] 10.3 µM | [16] 2.75 µM | [17] 53.5 µM

O=C(Cl)c1ccc(C(=O)Cl)cc1
inactive: [1] | [2] | [3] | [4] | [5] | [6] | [7] | [9] | [10] | [11] | [12] | [13] | [14] | [15] | [16] | [17] | [18] | [19]

C=CCOC(=O)c1ccc(C(=O)OCC=C)c(C(=O)OCC=C)c1
inactive: [1] | [2] | [6] | [7] | [8] | [9] | [10] | [11] | [12] | [13] | [15] | [16] | [17] | [18]
active: [3] 21 µM | [4] 14.8 µM | [5] 32.5 µM | [14] 41.6 µM

COc1cc(O)c(C(=O)c2ccccc2)cc1S(=O)(=O)O
inactive: [1] | [2] | [3] | [4] | [5] | [6] | [7] | [8] | [9] | [10] | [11] | [12] | [13] | [14] | [15] | [16] | [17] | [18] | [19]

CCCCCCCCCC[N+](C)(CCCCCCCCCC)CCC[Si](OC)(OC)OC
inactive: [2] | [6] | [10] | [12] | [13] | [14] | [15] | [18]
active: [1] 19.3 µM | [3] 3.94 µM | [4] 19.9 µM | [5] 18.2 µM | [7] 21.1 µM | [8] 17 µM | [9] 18.1 µM | [17] 18 µM

C=CC(C)(CCC=C(C)C)OC(=O)C=Cc1ccccc1 (centres undefined)
inactive: [1] | [2] | [4] | [5] | [6] | [7] | [8] | [9] | [10] | [11] | [12] | [13] | [14] | [17]
active: [3] 1.82 µM | [16] 7.3 µM

Nc1ccc(O)c([N+](=O)[O-])c1
inactive: [1] | [2] | [3] | [4] | [5] | [6] | [7] | [8] | [9] | [10] | [11] | [12] | [13] | [14] | [16] | [20] | [17]
